# TrxR1 inh – qHTS Assay for Inhibitors of Mammalian Selenoprotein Thioredoxin Reductase 1 (TrxR1): qHTS. recombinant rTrxR1, NADPH fluorescence consumption, selenite substrate. Potency, µM (doses to about 114 µM), most hits filed as inhibitors. 1% of 390,000 active. AID 588453, 2011; also: nearly all actives have a fitted effect of over 65% in size
# Target sequence (O89049 whole entry, looked up): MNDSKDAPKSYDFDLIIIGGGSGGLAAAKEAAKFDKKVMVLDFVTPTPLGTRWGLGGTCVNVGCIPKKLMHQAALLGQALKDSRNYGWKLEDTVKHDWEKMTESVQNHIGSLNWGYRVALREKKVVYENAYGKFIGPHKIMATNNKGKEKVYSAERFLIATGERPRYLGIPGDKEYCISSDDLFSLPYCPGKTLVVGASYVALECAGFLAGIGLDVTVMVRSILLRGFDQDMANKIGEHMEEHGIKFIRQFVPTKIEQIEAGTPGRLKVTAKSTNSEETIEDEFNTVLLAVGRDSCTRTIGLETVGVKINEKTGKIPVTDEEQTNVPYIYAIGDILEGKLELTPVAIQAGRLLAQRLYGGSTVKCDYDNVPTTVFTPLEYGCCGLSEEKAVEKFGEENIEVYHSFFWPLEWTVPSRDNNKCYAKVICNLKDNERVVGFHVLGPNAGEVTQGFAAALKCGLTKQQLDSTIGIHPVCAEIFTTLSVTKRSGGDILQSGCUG
#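 Rat TrxR1 (90 nM in the dispensed reagent) was pre-reduced with 400 uM NADPH for 5 min at room temperature, then incubated with compound for 15 min. After 400 uM selenite was added, NADPH fluorescence (Ex 340/Em 450 nm) was followed for 8 min.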
# IDH1 R132H inh – qHTS for Inhibitors of mutant isocitrate dehydrogenase 1 (IDH1): qHTS | 0.093% of 390,000 active | Isocitrate dehydrogenase [NADP] cytoplasmic (Homo sapiens), O75874 | IDH1-R132H enzyme, NADPH consumption, diaphorase/resazurin fluorescence | Potency, µM (series often up to 76.6 µM), usual class: inhibitors | AID 602179, 2012; also: nearly all actives have a fitted effect of over 65% in size
#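 IDH1-R132H (0.5 ug/mL dispensed) in pH 7.5 Tris buffer was preincubated 30 min with compound, then given a substrate mix of 0.016 mM NADPH and 2 mM alpha-KG for 80 min at room temperature; remaining NADPH was read by diaphorase/resazurin fluorescence.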
# PLK1 PBD inh – qHTS for Inhibitors of PLK1-PDB (polo-like kinase 1 - polo-box domain): Primary Screen. Plk1 PBD binding of FITC phosphopeptide, fluorescence polarization. Serine/threonine-protein kinase PLK1 (Homo sapiens), P53350. Potency, µM, hits mostly inhibitors. 2.8% of 360,000 active; also: series mostly up to about 57 µM; nearly all actives have a fitted effect of over 65% in size
# TrxR1 substrate – qHTS Assay for Substrates of Mammalian Selenoprotein Thioredoxin Reductase 1 (TrxR1): qHTS. Thioredoxin reductase 1, cytoplasmic (Rattus norvegicus), O89049. 0.01% of 390,000 active. purified TrxR1 substrate turnover, NADPH consumption readout. Potency, µM (titrated, usually from 114 µM); also: nearly all actives have a fitted effect of over 50% in size
#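 Rat TrxR1, dispensed at 90 nM, was prereduced with 400 uM NADPH (final) for 5 min at ~22 deg C, then incubated with compound 15 min before 400 uM selenite. A first-read NADPH fluorescence drop versus no-compound background flagged substrates.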
# Sfp PPTase inh – qHTS Assay for Inhibitors of Bacillus subtilis Sfp phosphopantetheinyl transferase (PPTase); 3.5% of 310,000 active; Biochemical Sfp PPTase activity, qHTS; 4'-phosphopantetheinyl transferase ffp (Bacillus subtilis), Q9F4F7; Potency, µM, usual class: inhibitors;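 also: the enzyme is Sfp with the accession as filed and its product quenches rhodamine fluorescence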
#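 After 15 min at room temperature with compound, 15 nM Sfp received 5 uM rhodamine-CoA plus 12.5 uM BHQ-2-ybbR (50 mM Hepes pH 7.6, 10 mM MgCl2). Rate came from the fluorescence difference over 30 min, ex 525/em 598 nm.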
# VDR inhibitor – Inhibitors of the vitamin D receptor (VDR): qHTS; Potency, µM, most hits filed as inhibitors; 0.93% of 400,000 active; VDR-SRC2-3 peptide fluorescence polarization, 2 h
#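 FP read-out; VDR + SRC2-3 coactivator peptide; 23 nl compound by pintool; 2 h RT incubation; reagents held at 4 deg C, protected from light.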
# A number is an active result; n = inactive; u = inconclusive; x = not tested or not shown; ! = not active in a repeat. Only some compounds are listed: those with a hit (about 5.2% of all), similar ones and a draw of the others. Calls follow the shape of the dose curve; as a rule, active = well fitted curve in the direction sought with a large enough effect; inconclusive = small, poorly fitted or top-dose-only effect, or another doubt; inactive = no such curve, though single readings can be large; an effect the other way counts as inactive or inconclusive.
SMILES,TrxR1 inh,IDH1 R132H inh,PLK1 PBD inh,TrxR1 substrate,Sfp PPTase inh,VDR inhibitor
Cc1ccc(C)c(NC(=S)N2CCN(c3ccccn3)CC2)c1,n,n,n,n,n,n
Cc1nnc(N/N=C/c2ccc(O)c([N+](=O)[O-])c2)[nH]c1=O,u,n,n,u,u,n
C[N+](C)(C)C/C=C1/COCO1,u,n,3.4µM,n,n,n
O=C(Sc1ccc(Cl)cc1)c1ccccn1,1.12µM,n,u,n,x,u
COc1ccc(/C=C(\C#N)C(=O)NC(C)c2ccccc2)cc1O (stereo not drawn),n,n,n,n,n,n
CCOC(=O)c1c(-c2ccc(C)o2)csc1NC(=O)CSc1nncs1,2.2µM,n,u,n,7.9µM,u
COCc1nnc(NS(=O)(=O)c2ccc(C)cc2)s1,n,n,n,n,n,n
CCCCCCC[n+]1c(/C=C/c2ccc(N(C)C)cc2)sc2ccccc21,n,x,x,n,x,x
O=C1CC(Cc2ccccc2)C(=O)N1Cc1ccco1 (stereo not drawn),u,n,n,n,14µM,n
COc1ccc(N/C=C\C(=O)c2ccc3c(c2)OCO3)cc1,n,n,n,n,n,n
O=C(Nc1cccnc1)C1Cc2c(-c3cccc(F)c3)ccnc2O1 (stereo not drawn),x,x,n,x,x,x
COC(=O)c1c(C)oc(C)c1S(=O)(=O)N(C)C1CCCCC1,16µM,n,n,n,n,n
CCOC(=O)c1c(-c2ccc(C)o2)csc1NC(=O)CN1CCC(C(N)=O)CC1,n,n,n,n,32µM,n
O=NN(Cc1cccnc1)C(=O)NC1CCCCC1,x,x,27µM,x,x,x
O=C(Cc1cccs1)Nc1ccc(-c2nc3ccccc3[nH]2)cc1,n,n,30µM,n,n,n
CC(C)N=c1scc(-c2ccco2)n1/N=C/c1ccc(O)c(O)c1,n,n,n,n,u,n
COc1cc(/C=C/C(=O)c2ccc(Cl)s2)cc(OC)c1O,n,n,n,n,u,56µM
O=C(NCc1ccco1)c1ccc(S(=O)(=O)N2CCCCC2)cc1,n,n,n,n,n,n
O=S(=O)(NCc1nnc2ccccn12)c1ccc(F)cc1,n,n,n,n,x,n
C[N+]1(CC(=O)c2ccc(I)cc2)CCOCC1,n,x,x,n,x,x
[S-]C(=Nc1ccc(Cl)cc1)N[n+]1ccccc1,n,n,17µM,n,n,u
CCc1nc2ccc(C(=O)Nc3ccc(C(=O)N(C)C)cc3)cn2c1N(C)CCCc1ccccc1,x,x,n,x,x,x
CCS(=O)(=O)c1ncc(Cl)c(C(=O)N(Cc2ccccc2)c2ccc(OC)cc2)n1,3.55µM,n,x,n,x,u
CCCN1CNc2c(c(=O)[nH]c(=O)n2CCc2ccc(OC)c(OC)c2)C1,n,x,x,n,x,n
CCOC(=O)C(=O)N(C)c1c(CC)nc2c(OCc3cc(Cl)cc(Cl)c3)cccn12,x,x,n,x,x,x
SMILES,TrxR1 inh,IDH1 R132H inh,PLK1 PBD inh,TrxR1 substrate,Sfp PPTase inh,VDR inhibitor
Cn1c2c(c(=O)n(C)c1=O)C(c1ccccc1[N+](=O)[O-])CC(=O)N2 (stereo not drawn),n,n,x,n,x,n
CCCN1CCC(=O)N(C(CSc2ccc(OC)cc2)CC(C)C)CC1 (stereo not drawn),n,x,x,n,n,n
Cc1cccc(N/N=C/c2ccc(O)c(O)c2O)c1,n,n,12µM,n,3.5µM,u
Cn1c(=O)c(=O)n(C)c2cc(S(=O)(=O)N3CCCC3C(=O)Nc3cccc(F)c3)ccc21 (stereo not drawn),n,n,x,n,x,n
CC(C)(C)n1ncc2c(=O)n(Cc3ccccc3F)cnc21,n,x,x,n,x,x
N#Cc1c2c(c(Cl)n3c1nc1ccccc13)CCCC2,3.5µM,x,x,n,x,x
COc1ccc(CN(CC2CCC(C(=O)O)CC2)C(=S)Nc2cc(C)ccc2C)cc1 (stereo not drawn),n,n,n,n,n,n
CN1CCc2nc(SCC(=O)Nc3cccc(F)c3)c(C#N)c(-c3cccs3)c2C1,5µM,n,u,n,79µM,u
COc1ccc(NC(=O)CN2CCN(Cc3ccc4c(c3)OCO4)CC2)cc1OC,n,n,n,n,56.2µM,n
O=C(Nc1cccc(OC(=O)c2ccc(Br)o2)c1)c1ccccc1,n,n,n,n,n,n
C[C@H]1Cc2c(COc3ccccc3)nc3c(c2CO1)CN(S(=O)(=O)c1ccc2c(c1)OCCN2C)CC3,x,x,x,x,n,x
CCOC(=O)C1=C(O)/C(=C/c2ccc(-c3ccccc3C(=O)O)o2)SC1=Nc1ccc(OC)cc1,u,n,n,n,n,n
O=C(NC1=NN(c2ccccc2)CC1)Nc1ccccc1F,n,n,n,n,n,n
O=C(Nc1ccccc1)Nc1nncs1,n,n,30µM,n,n,n
C=CC1=CCN(S(=O)C(C)(C)C)[C@@H]1CCO (stereo partly drawn),50.1µM,n,n,n,x,n
O=C(Cl)COCc1ccccc1,x,x,x,x,n,n
Nc1c(N=O)c(=O)[nH]c(=O)n1-c1ccccc1,n,n,n,n,x,n
COC(=O)CC1C(=O)NCCN1C(=S)NC(=O)c1sc2ccccc2c1Cl (stereo not drawn),u,n,18.9µM,n,79.4µM,n
Cn1c(N=NC(=O)c2ccccc2)c(O)c2ccccc21,n,n,27µM,n,n,u
O=C(CSc1c2c(nc3cc(Cl)ccc13)CCCC2)NCCN1CCOCC1,n,n,n,n,n,u
COc1cc(O)c2c(c1)C(=O)c1cc(C)cc(O)c1C2=O,x,x,x,x,n,22.4µM
COc1cccc(C(=O)N2c3ccc(C)cc3C(C)(c3ccccc3)CC2(C)C)c1 (stereo not drawn),n,n,x,n,x,n
COc1cccc(-c2nc(CS(=O)(=O)CC(=O)NC3CCCc4ccccc43)c(C)o2)c1 (stereo not drawn),10µM,n,n,n,n,n
O=C(O)c1ccc(NC(=S)NC(=O)c2cccnc2)cc1,n,n,n,n,n,n
COC(=O)[C@@H](N)CS,n,n,24µM,n,11µM,20µM!
CCOC(=O)c1ccc(Cn2c(-c3ccccc3)nnc2-c2ccccc2)o1,n,n,24µM,n,n,n
Cc1ccc2oc(=O)n(CCNC(=O)Nc3ccc(C)c(F)c3)c2c1,n,n,x,n,x,n
